# Data taken from the supplement of paper PMC6411743.
# ± gives the standard deviation of the averaged measurements. Of roughly 5,400 targets only a part is listed; those with the largest changes were picked by preference.
# Compound: Nc1nc2c(ncn2[C@@H]2O[C@H](COP(=O)(O)OP(=O)(O)OP(=O)(O)O)[C@@H](O)[C@H]2O)c(=O)[nH]1 [guanosine triphosphate]
# Experiment: NP40-soluble protein abundance relative to vehicle (solubility fold change) (ratio); higher = more soluble protein in presence of GTP
# Conditions: concentration: 4mM
# Outline: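 Data come from three independent experiments in which Dounce-homogenised Jurkat crude lysate was treated at eight concentrations from 0.1 to 10 mM. Treatment ran 10 min at room temperature and then 3 min at 37 °C, after which 0.8% NP40 and benzonase were added for 60 min at 4 °C before ultracentrifugation. The supernatant underwent TMT labelling and LC-MS/MS, and vsn-normalised intensities were expressed as fold change against the detergent-processed vehicle in each replicate.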
# UniProt Q9BTT0, sequence (Q9BTT0 whole entry, one chain of several): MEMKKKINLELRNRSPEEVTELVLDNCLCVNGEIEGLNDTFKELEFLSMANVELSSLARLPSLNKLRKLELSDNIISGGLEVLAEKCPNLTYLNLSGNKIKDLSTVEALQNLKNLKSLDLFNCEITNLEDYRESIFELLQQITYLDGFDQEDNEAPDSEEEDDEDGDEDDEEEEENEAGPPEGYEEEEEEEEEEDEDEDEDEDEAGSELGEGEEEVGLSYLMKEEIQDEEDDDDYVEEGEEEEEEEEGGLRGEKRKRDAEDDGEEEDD
# UniProt P10242, sequence (P10242 whole entry, one chain of several): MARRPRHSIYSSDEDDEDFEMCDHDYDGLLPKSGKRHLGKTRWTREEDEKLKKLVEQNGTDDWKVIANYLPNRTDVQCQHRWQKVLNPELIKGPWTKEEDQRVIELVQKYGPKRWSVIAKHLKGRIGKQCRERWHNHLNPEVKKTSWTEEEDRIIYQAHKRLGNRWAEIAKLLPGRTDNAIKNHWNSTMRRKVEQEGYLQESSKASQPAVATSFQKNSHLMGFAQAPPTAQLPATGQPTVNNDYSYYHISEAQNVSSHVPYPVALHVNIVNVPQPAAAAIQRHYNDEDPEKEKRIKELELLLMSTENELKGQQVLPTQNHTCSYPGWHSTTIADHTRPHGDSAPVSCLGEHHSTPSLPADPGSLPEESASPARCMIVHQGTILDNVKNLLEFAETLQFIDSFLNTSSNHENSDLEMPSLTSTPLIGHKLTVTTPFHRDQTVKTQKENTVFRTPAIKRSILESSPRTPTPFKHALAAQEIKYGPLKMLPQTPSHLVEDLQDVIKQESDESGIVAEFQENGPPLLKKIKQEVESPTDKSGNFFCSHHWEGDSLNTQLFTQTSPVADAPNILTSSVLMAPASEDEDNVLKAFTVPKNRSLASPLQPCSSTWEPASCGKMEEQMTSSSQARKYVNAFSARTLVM
# UniProt Q2M389, sequence (Q2M389 whole entry, one chain of several): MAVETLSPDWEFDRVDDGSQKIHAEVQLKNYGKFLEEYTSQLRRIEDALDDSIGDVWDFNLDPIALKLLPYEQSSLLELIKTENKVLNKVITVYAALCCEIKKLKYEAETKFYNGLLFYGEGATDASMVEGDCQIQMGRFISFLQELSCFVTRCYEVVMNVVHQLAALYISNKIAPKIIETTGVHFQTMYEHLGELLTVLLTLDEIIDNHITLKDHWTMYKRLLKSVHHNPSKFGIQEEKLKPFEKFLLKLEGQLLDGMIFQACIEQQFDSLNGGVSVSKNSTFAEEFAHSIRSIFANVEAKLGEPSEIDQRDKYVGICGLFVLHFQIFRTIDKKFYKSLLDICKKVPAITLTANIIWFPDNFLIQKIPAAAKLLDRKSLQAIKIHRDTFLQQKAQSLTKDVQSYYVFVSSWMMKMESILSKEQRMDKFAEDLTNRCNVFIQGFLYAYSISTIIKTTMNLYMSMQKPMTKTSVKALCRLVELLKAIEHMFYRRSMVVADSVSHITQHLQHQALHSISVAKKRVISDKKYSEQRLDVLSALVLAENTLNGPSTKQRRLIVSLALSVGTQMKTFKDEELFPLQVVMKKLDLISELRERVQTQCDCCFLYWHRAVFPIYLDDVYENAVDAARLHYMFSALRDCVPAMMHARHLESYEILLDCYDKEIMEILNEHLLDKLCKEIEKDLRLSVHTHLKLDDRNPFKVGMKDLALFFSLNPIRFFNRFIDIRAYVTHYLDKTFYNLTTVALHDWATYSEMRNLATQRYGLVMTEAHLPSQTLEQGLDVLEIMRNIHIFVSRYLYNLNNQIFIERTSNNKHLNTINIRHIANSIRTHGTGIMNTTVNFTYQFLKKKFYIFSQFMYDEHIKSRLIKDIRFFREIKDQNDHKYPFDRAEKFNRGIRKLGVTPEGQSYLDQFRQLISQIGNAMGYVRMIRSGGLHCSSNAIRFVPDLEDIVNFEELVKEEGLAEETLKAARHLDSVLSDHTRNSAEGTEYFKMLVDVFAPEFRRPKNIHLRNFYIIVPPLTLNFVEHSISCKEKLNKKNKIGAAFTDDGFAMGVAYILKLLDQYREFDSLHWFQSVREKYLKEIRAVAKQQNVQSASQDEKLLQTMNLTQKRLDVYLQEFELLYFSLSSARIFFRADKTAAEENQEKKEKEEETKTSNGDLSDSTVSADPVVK
# UniProt Q8TAG9, sequence (Q8TAG9 whole entry, one chain of several): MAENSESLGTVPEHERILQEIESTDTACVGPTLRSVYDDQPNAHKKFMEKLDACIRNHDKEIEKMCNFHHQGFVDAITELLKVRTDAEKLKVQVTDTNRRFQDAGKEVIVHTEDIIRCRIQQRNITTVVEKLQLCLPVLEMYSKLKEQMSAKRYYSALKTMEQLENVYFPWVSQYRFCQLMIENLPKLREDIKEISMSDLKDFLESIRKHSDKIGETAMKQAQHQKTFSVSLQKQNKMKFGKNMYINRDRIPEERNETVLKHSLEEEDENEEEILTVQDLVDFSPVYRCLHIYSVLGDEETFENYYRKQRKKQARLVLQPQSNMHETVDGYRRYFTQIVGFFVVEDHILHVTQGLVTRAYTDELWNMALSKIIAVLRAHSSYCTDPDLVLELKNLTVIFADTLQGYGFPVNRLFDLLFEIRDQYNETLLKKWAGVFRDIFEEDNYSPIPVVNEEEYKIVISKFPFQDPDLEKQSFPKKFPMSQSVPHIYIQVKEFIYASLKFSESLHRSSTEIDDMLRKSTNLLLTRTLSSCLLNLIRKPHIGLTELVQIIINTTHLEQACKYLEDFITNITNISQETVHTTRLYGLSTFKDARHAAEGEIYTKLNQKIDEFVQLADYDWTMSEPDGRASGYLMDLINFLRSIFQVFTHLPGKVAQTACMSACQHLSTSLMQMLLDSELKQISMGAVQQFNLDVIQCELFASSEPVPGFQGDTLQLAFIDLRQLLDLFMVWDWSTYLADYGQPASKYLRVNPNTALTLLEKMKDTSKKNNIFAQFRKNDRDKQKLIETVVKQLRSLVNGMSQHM
# UniProt P07766, sequence (P07766 whole entry, one chain of several): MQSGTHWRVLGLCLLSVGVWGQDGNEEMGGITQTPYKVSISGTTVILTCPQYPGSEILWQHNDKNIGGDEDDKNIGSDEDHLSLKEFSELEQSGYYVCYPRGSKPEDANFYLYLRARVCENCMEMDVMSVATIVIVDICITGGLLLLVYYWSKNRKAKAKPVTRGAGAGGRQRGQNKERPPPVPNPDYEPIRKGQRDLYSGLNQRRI
# UniProt Q96B45, sequence (Q96B45 whole entry, looked up, one chain of several): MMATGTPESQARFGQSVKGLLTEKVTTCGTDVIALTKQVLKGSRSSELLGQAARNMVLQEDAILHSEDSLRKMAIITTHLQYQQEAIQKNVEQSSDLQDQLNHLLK
# UniProt Q9BQ39, sequence (Q9BQ39 whole entry, one chain of several): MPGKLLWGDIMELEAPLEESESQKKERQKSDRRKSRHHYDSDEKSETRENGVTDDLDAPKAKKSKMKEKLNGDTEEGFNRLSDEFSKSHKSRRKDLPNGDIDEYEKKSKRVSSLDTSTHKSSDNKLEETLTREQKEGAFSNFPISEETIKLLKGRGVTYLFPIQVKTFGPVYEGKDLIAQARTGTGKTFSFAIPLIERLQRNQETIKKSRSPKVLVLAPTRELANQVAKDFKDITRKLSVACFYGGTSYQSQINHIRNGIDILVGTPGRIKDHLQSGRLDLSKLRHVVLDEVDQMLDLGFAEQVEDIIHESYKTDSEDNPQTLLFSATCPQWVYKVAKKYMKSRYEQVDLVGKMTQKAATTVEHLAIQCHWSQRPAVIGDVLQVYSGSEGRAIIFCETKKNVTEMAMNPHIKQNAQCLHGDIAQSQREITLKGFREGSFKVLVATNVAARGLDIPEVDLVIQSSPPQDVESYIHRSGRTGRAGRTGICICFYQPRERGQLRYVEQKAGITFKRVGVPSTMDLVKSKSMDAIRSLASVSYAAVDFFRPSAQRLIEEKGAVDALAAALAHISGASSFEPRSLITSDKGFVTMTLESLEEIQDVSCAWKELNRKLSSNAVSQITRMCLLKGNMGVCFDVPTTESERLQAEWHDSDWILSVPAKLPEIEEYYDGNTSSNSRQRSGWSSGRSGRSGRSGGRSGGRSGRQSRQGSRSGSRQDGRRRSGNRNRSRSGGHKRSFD
# UniProt P02792, sequence (P02792 whole entry, one chain of several): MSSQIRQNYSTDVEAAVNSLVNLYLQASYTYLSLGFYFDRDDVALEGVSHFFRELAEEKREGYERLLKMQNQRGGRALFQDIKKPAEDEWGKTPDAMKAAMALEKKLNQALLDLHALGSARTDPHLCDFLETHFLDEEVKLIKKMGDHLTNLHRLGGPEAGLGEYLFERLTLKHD
# UniProt Q9UHB6, sequence (Q9UHB6 whole entry, one chain of several): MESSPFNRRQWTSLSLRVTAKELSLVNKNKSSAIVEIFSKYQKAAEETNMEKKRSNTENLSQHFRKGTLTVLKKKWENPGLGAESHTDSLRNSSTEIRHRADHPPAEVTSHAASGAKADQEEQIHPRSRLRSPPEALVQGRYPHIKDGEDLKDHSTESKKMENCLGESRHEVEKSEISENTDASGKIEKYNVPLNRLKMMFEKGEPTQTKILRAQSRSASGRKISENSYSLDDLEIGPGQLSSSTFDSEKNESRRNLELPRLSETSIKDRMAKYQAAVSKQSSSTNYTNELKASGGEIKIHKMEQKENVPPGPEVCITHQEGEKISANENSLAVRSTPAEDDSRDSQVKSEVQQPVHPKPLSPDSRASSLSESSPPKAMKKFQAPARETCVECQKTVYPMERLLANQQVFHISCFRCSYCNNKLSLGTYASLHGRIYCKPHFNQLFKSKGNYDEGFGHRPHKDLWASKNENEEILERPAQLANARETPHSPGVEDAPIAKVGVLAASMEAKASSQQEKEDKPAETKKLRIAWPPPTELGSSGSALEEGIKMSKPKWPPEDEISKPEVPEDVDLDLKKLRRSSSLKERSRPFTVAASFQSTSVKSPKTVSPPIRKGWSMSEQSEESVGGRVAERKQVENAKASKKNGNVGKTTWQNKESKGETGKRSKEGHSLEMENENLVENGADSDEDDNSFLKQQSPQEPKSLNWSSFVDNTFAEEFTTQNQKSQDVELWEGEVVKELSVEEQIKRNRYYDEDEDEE
# UniProt Q15004, sequence (Q15004 whole entry, one chain of several): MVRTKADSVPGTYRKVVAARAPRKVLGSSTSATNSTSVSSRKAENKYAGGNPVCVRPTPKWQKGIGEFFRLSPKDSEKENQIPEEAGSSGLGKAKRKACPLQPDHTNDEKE
row,Target,NP40-soluble protein abundance
1,A0A087WVC1|Q9BQ39 (UniProt Q9BQ39),2.57 ± 0.26
2,A8MXF6|B7ZBD5|Q9UBK7|Q9UBK7-2|Q9UBK7-3|Q9UNT1|Q9UNT1-2|Q9UNT1-3 (UniProt Q9UNT1+Q9UBK7+B7ZBD5+A8MXF6),0.947 ± 0.046
3,D6RIH7|Q9UM22 (UniProt Q9UM22),0.902 ± 0.12
4,A6NHB5|A6NHN7|Q14202|Q14202-2 (UniProt Q14202),1.37 ± 0.16
5,G3V5T0|O43708 (UniProt O43708),0.848 ± 0.068
6,A0A0C4DFX4|Q6ZRS2|Q6ZRS2-2|Q6ZRS2-3 (UniProt Q6ZRS2),1.6 ± 0.21
7,B8ZZ10|Q9NQ29|Q9NQ29-2|Q9NQ29-3 (UniProt Q9NQ29),1.98 ± 0.12
8,E9PGC0|P20936|P20936-2|P20936-4 (UniProt P20936),0.909 ± 0.027
9,A0A087WYN9|Q7Z478 (UniProt Q7Z478),1.8 ± 0.23
10,D6R938|E9PBG7|E9PF82|Q13557|Q13557-10|Q13557-11|Q13557-12|Q13557-3|Q13557-4|Q13557-5|Q13557-6|Q13557-8|Q13557-9 (UniProt Q13557),1.1 ± 0.1
11,E9PFN5|Q9Y2Q3 (UniProt Q9Y2Q3),0.887 ± 0.042
12,A8MQB8|G3V0J0|Q06787|Q06787-2|Q06787-3|Q06787-4|Q06787-5|Q06787-6|Q06787-7|Q06787-8|Q06787-9 (UniProt Q06787),1.41 ± 0.093
13,F8W8G5|P10242|P10242-10|P10242-11|P10242-2|P10242-4|P10242-7|P10242-8|P10242-9 (UniProt P10242),1.12 ± 0.037
14,C9JWC4|Q8NCD3|Q8NCD3-2|Q8NCD3-3 (UniProt Q8NCD3),1.19 ± 0.15
15,A0A0B4J1R7|Q96B45 (UniProt Q96B45),1.09 ± 0.24
16,A0A0U1RRH6|O94880|O94880-2 (UniProt O94880),1.34 ± 0.12
17,H3BMU3|O60268|O60268-3 (UniProt O60268),0.961 ± 0.14

row,Target,NP40-soluble protein abundance
1,E9PHG5|Q6UW02|Q6UW02-2 (UniProt Q6UW02),0.955 ± 0.16
2,E9PSH8|P07766 (UniProt P07766),0.962 ± 0.082
3,E9PPH5|Q9BTT0|Q9BTT0-3 (UniProt Q9BTT0),0.937 ± 0.056
4,A0A087X256|Q2M389 (UniProt Q2M389),0.957 ± 0.028
5,F8VQE1|Q9UHB6|Q9UHB6-2|Q9UHB6-4|Q9UHB6-5 (UniProt Q9UHB6),1.35 ± 0.12
6,A0A087X1B9|P02792 (UniProt P02792),1.64 ± 0.14
7,A0A087WUC6|E9PI68|Q15005|E9PL01 (UniProt Q15005),0.858 ± 0.041
8,H0YKX3|Q15004 (UniProt Q15004),0.957 ± 0.13
9,A0A087WZV8|A0A0G2JN66 (UniProt P01850),1.01 ± 0.036
10,A0A087WYN2|J3KSS7|Q9NZ52|Q9NZ52-4 (UniProt Q9NZ52),0.92 ± 0.14
11,A0A0C4DGS0|P56556 (UniProt P56556),1.09 ± 0.17
12,E7EW84|Q8TAG9 (UniProt Q8TAG9),1.01 ± 0.12
13,C9JRJ5|Q9UGP4 (UniProt Q9UGP4),0.963 ± 0.031
14,A0A0A0MRR7|P09234 (UniProt P09234),1.33 ± 0.11
15,A0A0B4J1Z1|C9JAB2|Q16629|Q16629-2|Q16629-3|Q16629-4 (UniProt Q16629),1.44 ± 0.33
16,A0A0A0MRF6|Q99996|Q99996-2|Q99996-3|Q99996-5|Q99996-6 (UniProt Q99996),1.15 ± 0.09

# Same assay, conditions: concentration: 6mM
row,Target,NP40-soluble protein abundance
1,A0A087WVC1|Q9BQ39 (UniProt Q9BQ39),3.29 ± 0.3
2,A8MXF6|B7ZBD5|Q9UBK7|Q9UBK7-2|Q9UBK7-3|Q9UNT1|Q9UNT1-2|Q9UNT1-3 (UniProt Q9UNT1+Q9UBK7+B7ZBD5+A8MXF6),0.955 ± 0.071
3,D6RIH7|Q9UM22 (UniProt Q9UM22),0.908 ± 0.13
4,A6NHB5|A6NHN7|Q14202|Q14202-2 (UniProt Q14202),1.4 ± 0.15
5,G3V5T0|O43708 (UniProt O43708),0.854 ± 0.076
6,A0A0C4DFX4|Q6ZRS2|Q6ZRS2-2|Q6ZRS2-3 (UniProt Q6ZRS2),1.62 ± 0.17
7,B8ZZ10|Q9NQ29|Q9NQ29-2|Q9NQ29-3 (UniProt Q9NQ29),2.09 ± 0.14
8,E9PGC0|P20936|P20936-2|P20936-4 (UniProt P20936),0.931 ± 0.032
9,A0A087WYN9|Q7Z478 (UniProt Q7Z478),1.84 ± 0.27
10,D6R938|E9PBG7|E9PF82|Q13557|Q13557-10|Q13557-11|Q13557-12|Q13557-3|Q13557-4|Q13557-5|Q13557-6|Q13557-8|Q13557-9 (UniProt Q13557),1.13 ± 0.1
11,E9PFN5|Q9Y2Q3 (UniProt Q9Y2Q3),0.888 ± 0.031
12,A8MQB8|G3V0J0|Q06787|Q06787-2|Q06787-3|Q06787-4|Q06787-5|Q06787-6|Q06787-7|Q06787-8|Q06787-9 (UniProt Q06787),1.71 ± 0.037
13,F8W8G5|P10242|P10242-10|P10242-11|P10242-2|P10242-4|P10242-7|P10242-8|P10242-9 (UniProt P10242),1.12 ± 0.1
14,C9JWC4|Q8NCD3|Q8NCD3-2|Q8NCD3-3 (UniProt Q8NCD3),1.18 ± 0.067
15,A0A0B4J1R7|Q96B45 (UniProt Q96B45),1 ± 0.19
16,A0A0U1RRH6|O94880|O94880-2 (UniProt O94880),1.46 ± 0.096
17,H3BMU3|O60268|O60268-3 (UniProt O60268),0.918 ± 0.2

row,Target,NP40-soluble protein abundance
1,E9PHG5|Q6UW02|Q6UW02-2 (UniProt Q6UW02),0.984 ± 0.14
2,E9PSH8|P07766 (UniProt P07766),0.96 ± 0.082
3,E9PPH5|Q9BTT0|Q9BTT0-3 (UniProt Q9BTT0),0.946 ± 0.037
4,A0A087X256|Q2M389 (UniProt Q2M389),0.973 ± 0.044
5,F8VQE1|Q9UHB6|Q9UHB6-2|Q9UHB6-4|Q9UHB6-5 (UniProt Q9UHB6),1.71 ± 0.067
6,A0A087X1B9|P02792 (UniProt P02792),1.465 ± 0.0048
7,A0A087WUC6|E9PI68|Q15005|E9PL01 (UniProt Q15005),0.881 ± 0.045
8,H0YKX3|Q15004 (UniProt Q15004),0.982 ± 0.15
9,A0A087WZV8|A0A0G2JN66 (UniProt P01850),0.98 ± 0.023
10,A0A087WYN2|J3KSS7|Q9NZ52|Q9NZ52-4 (UniProt Q9NZ52),0.94 ± 0.16
11,A0A0C4DGS0|P56556 (UniProt P56556),1.02 ± 0.093
12,E7EW84|Q8TAG9 (UniProt Q8TAG9),0.897 ± 0.022
13,C9JRJ5|Q9UGP4 (UniProt Q9UGP4),0.962 ± 0.021
14,A0A0A0MRR7|P09234 (UniProt P09234),1.56 ± 0.097
15,A0A0B4J1Z1|C9JAB2|Q16629|Q16629-2|Q16629-3|Q16629-4 (UniProt Q16629),1.55 ± 0.35
16,A0A0A0MRF6|Q99996|Q99996-2|Q99996-3|Q99996-5|Q99996-6 (UniProt Q99996),1.14 ± 0.095
